# Records with an inconclusive call do not appear. A number with no mark means an inactive call. Calls follow the shape of the dose curve; as a rule, active = well fitted curve in the direction sought with a large enough effect; inconclusive = small, poorly fitted or top-dose-only effect, or effect the other way, or another doubt; inactive = no such curve, though single readings can be large or run the other way.
# Target: Alpha-galactosidase A (Homo sapiens) (UniProt P06280)
# Assay: Confirmation of Inhibitors of Human alpha-Galactosidase Using Spleen Homogenate; also: 0% is about no effect
# Details: alpha-galactosidase enzyme activity; series mostly up to 56.2 µM; activity change: at the top concentration
# How it was run: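 Human spleen homogenate (1 ug) with 1 mM 4-methylumbelliferyl-alpha-D-galactopyranoside in citrate-phosphate pH 5.0, 0.01% Tween-20, 37C 40 min; compounds 0.5 nM–58 uM final. Stopped at pH 10, fluorescence Ex 365/Em 440; AC50 from Hill fits.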
# Alpha-galactosidase A (Homo sapiens), sequence (P06280 32-429 limits assumed): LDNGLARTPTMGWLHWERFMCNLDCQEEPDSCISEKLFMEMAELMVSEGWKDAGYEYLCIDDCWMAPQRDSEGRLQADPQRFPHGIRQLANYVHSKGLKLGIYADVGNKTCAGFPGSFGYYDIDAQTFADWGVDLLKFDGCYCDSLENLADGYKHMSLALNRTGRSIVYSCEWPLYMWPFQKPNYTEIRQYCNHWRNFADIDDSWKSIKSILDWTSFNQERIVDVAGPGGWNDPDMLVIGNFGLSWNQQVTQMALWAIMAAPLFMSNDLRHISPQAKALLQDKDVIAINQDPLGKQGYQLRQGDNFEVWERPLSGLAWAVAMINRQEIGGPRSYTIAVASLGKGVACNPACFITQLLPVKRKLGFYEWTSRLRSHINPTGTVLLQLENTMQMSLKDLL
row,Structure (SMILES),activity change
1,O=S(=O)(c1ccc2nc(-c3ccco3)c(-c3ccco3)nc2c1)N1CCOCC1,4.72%
2,CN1CCN(S(=O)(=O)c2ccccc2)CC1,10.6%
3,CCC(C)Nc1nc(-c2cccc(OC)c2O)nc2ccccc12 (stereo unspecified),1.98%
4,Cc1cccc2cc3c(NC(=O)c4ccccn4)nn(C)c3nc12,4.42% [at 23.6 µM]
5,CC1(C)CC(=O)c2cc(C(=O)NCc3ccco3)c(=O)n(-c3ccc(Cl)cc3)c2C1,3.72% [at 23.6 µM]
6,CCOC(=O)c1cc2c(=O)n3cccc(C)c3nc2n(CCCOC)c1=NC(=O)c1cccnc1,16.7% [at 23.6 µM]
7,CCS(=O)(=O)N1Cc2ccccc2CC1C(=O)Nc1ccc(NC(C)=O)cc1 (stereo unspecified),-1.12% [at 23.6 µM]
8,COc1cc(NC(=O)CN2CCN(c3ccccc3F)CC2)c(C)cc1[N+](=O)[O-],1.56% [at 23.6 µM]
9,Cc1ccc2oc(C(=O)Nc3ccc(S(=O)(=O)N4CCCCC4C)cc3)cc(=O)c2c1 (stereo unspecified),-5.07%
10,Nc1c(NCCN2CCCCC2)c2ccccc2oc1=O,-3.82%
11,COc1cc(CNc2ccc(N3CCOCC3)cc2)cc(Br)c1OC,-3.63%
12,Cc1ccc2c(c1)c1ncnc(N3CCC4(CC3)OCCO4)c1n2C,18.8% [at 23.6 µM]
13,CC(=O)N1CCN(c2ccc(NCc3ccc4c(c3)OCO4)cc2)CC1,-12.3%
14,Cc1ccccc1S(=O)(=O)N1CCOCC1,3.91%
15,COc1cc(CN2CCC(CO)(Cc3cccc(C(F)(F)F)c3)CC2)ccc1F,-4.41%
16,CCOc1ccccc1CNc1ccc(O)cc1,-14.5%
17,N#C/C(=C\c1cc(O)c(O)c(O)c1)C(N)=O,5.7% [at 23.6 µM]
18,CC1=C(C(=O)Nc2ccccc2C)C(c2ccccn2)n2nc(SCc3ccccc3F)nc2N1 (stereo unspecified),-7.43%

row,Structure (SMILES),activity change
1,OCC1NCC(O)C(O)C1O (stereo unspecified),-3.01%
2,CCCn1c(=O)c2c(C(F)(F)F)cc(-c3cccs3)nc2n(CCC)c1=O,19.4%
3,O=S(=O)(c1ccccc1F)N1CCOCC1,10.5%
4,Cc1sc(-c2cc3cc(Cl)ccc3oc2=O)nc1-c1ccccc1,10.1%
5,O=c1[nH]c(CN2CCN(c3ccccc3O)CC2)nc2ccccc12,9.3%
6,O=C(c1cccc2ccccc12)N1CCN(S(=O)(=O)c2ccccc2)CC1,-3.25%
7,CC(=O)N1CCN(c2ccc(NCc3ccc(C(C)C)cc3)cc2)CC1,-2.87%
8,Oc1ccccc1C1CC(c2cccs2)=NC(c2ccc(Cl)cc2)N1 (stereo unspecified),2.01%
9,CC(=O)c1ccc(N2CCN(S(=O)(=O)c3ccc4c(c3)CC(=O)N4)CC2)cc1,2.16%
10,O=S(=O)(c1ccccc1)N1CCN(c2ccccc2)CC1,0.829%
11,COc1cccc(NC(=S)NCc2ccc3c(c2)cc(C)n3C)c1,-0.234%
12,Cc1ccc(S(=O)(=O)N2CCN(C(=O)C3COc4ccccc4O3)CC2)cc1C (stereo unspecified),3.88%
13,Cc1oc2c(O)c(O)ccc2c(=O)c1-c1cnn(-c2ccccc2)c1,-10.3%
14,CCOc1ccc2c(c1)c(=O)c(S(=O)(=O)c1ccc(C)cc1)cn2Cc1ccccc1Cl,-3.76%
15,CCN(CC)S(=O)(=O)c1ccc2c(c1)C(=NNc1ccccc1)c1cc(S(=O)(=O)N(CC)CC)ccc1-2,-3.74%
16,C/C=C1\COC(C(=O)NCCN2CCOCC2)(C(F)(F)F)C=C1C=C1CCCCC1 (stereo unspecified),-3.09%
17,COc1ccc(C2=NNC(c3cc(Cl)cc4c3OCOC4)C2)c(O)c1 (stereo unspecified),0.302%
18,O=C(Cn1c(=O)n(Cc2ccccc2)c(=O)c2sc3ccccc3c21)Nc1ccccc1,-5.67%

# Source: PubChem BioAssay AID2108 (National Center for Advancing Translational Sciences (NCATS), 2009)
